Results filed as inconclusive are left out. Calls of active or inactive are those of the source. Calls come from the whole dose curve; as a rule, active = well fitted cell-killing curve with a large enough effect; inconclusive = small, poorly fitted or top-dose-only effect; inactive = no such curve, though single readings can be large or run the other way. Numbered stars: 1 amine (or outer) side, 2 acyl side, 3 side chain; on linkers, the order of the positions; unused ones are H or OH. Bridge positions count the residues as written; N and C are the ends. Square brackets hold non-standard residues; d marks the D form. Peptide text beside a SMILES is read from it. I, II: the chains in the order shown. Actinocin(9to1) = Cc1c2oc3c(C)ccc(C(=O)[*:1])c3nc-2c(C(=O)[*:2])c(N)c1=O; NMeV = CN[C@H](C(=O)O)C(C)C; Sar = CNCC(=O)O
Test: qHTS of pediatric cancer cell lines to identify multiple opportunities for drug repurposing: Confirmatory screen for SK-N-MC cells (AID 1347111);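 note: cells exposed to compound for 48 h before the readout; nearly all actives have a fitted effect of over 70% in size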
Conditions: SK-N-MC cell viability; series mostly up to 45.9 µM; activity change, negative = cytotoxic: at the top concentration
Source text: Drug repurposing or repositioning has been offered as a strategy for drug development in oncology programs. This approach has special potential for childhood cancers and other rare or orphan diseases, where the expected return on new drug development has been a disincentive to pharmaceuticals.
In this project we exploit the poly-pharmacology of drugs to discover new indications via phenotypic screening of a panel of 19 well-characterized cell lines derived from solid tumors seen in children and adolescents. The goal is to identify approved drugs with previously unrecognized anticancer properties that has the potential to reveal new mechanisms and biological processes involved in carcinogenesis or drug resistance. We employed a titration-based paradigm (quantitative high-throughput screening or qHTS), where all compounds were tested at multiple concentrations for their effect on cell viability. Concentration-response curves (CRCs) were derived directly from the primary screen, and both potency and efficacy values were used to identify compounds with robust bioactivity profiles. We screened the NIH Chemical Genomics Center (NCGC) Pharmaceutical Collection (NPC) and Mechanism Interrogation Plate (MIPE) small molecule collections of approved and investigational compounds against these cell lines; and measured metabolically active cells after 48 hours of compound treatment as a proxy for cell viability.
Assay Submitter: Nathalia J. Martinez, National Center for Advancing Translational Sciences, National Institutes of Health, Rockville, MD, USA; email: natalia.martinez@nih.gov
[1] Shen, M et al. Quantitative high-throughput phenotypic screening of pediatric cancer cell lines identifies multiple opportunities for drug repurposing. Oncotarget 2017 Dec 19;9(4):4758-4772. PMID 29435139.
The cells were obtained from University of North Carolina (UNC), Pediatric Preclinical Testing Program (PPT), and Coriell Institute (CI).
qHTS cell viability assay:
Cells were assayed in growth media at a density of 500-1,000 cells/well. Five microliters of cells were dispensed into 1,536-well, white, solid-bottom, TC-treated plates (Greiner Bio One) using a multidrop dispenser and incubated at 37 degrees C, 5% CO2, under a humidified atmosphere for 5 hours. Twenty-three nanoliters of compounds and controls (neutral control DMSO or positive control bortezomib at final concentration of 2.3 µM) were subsequently transferred by Kalypsys pintool. For primary screens, the MIPE collection was tested at 11-point dilutions (final concentrations range from 0.78 nM to 46 µM) and the NPC collection at 8-point dilutions (final concentrations range from 0.59nM to 46 µM). Compounds tested in follow-up screens were assayed at 11-point dilutions. Cells were incubated for 48 hours, followed by addition of 3 uL of CellTiter-Glo (Promega). After a 15 min incubation at room temperature, samples were analyzed for luminescence intensity using a ViewLux High-throughput CCD imager equipped with clear filters.
Potency is the fitted concentration of half-maximal effect.

| SMILES | activity change, negative = cytotoxic | Potency |
| --- | --- | --- |
| C[C@H]1C[C@H]2[C@@H]3CCC4=CC(=O)C=C[C@]4(C)[C@@]3(Cl)[C@@H](O)C[C@]2(C)[C@@]1(O)C(=O)CO | -77.9% (inactive) | – |
| Cc1c2oc3c(C)ccc(C(=O)N[C@@H]4C(=O)N[C@H](C(C)C)C(=O)N5CCC[C@H]5C(=O)N(C)CC(=O)N(C)[C@@H](C(C)C)C(=O)O[C@@H]4C)c3nc-2c(C(=O)N[C@@H]2C(=O)N[C@H](C(C)C)C(=O)N3CCC[C@H]3C(=O)N(C)CC(=O)N(C)[C@@H](C(C)C)C(=O)O[C@@H]2C)c(N)c1=O (I: T[dV]P[Sar][NMeV] / II: T[dV]P[Sar][NMeV]; ester I:1-I:C, II:1-II:C; linker I:N-II:N via Actinocin(9to1)) | – | 0.0052 µM (active) |
| NC(=O)CC[C@@H]1NC(=O)[C@H](Cc2ccccc2)NC(=O)[C@H](Cc2ccc(O)cc2)NC(=O)CCSSC[C@@H](C(=O)N2CCC[C@H]2C(=O)N[C@@H](CCCN=C(N)N)C(=O)NCC(N)=O)NC(=O)[C@H](CC(N)=O)NC1=O | -4.57% (inactive) | – |
| CC(=O)OCC(=O)[C@@]12N=C(C)O[C@@H]1C[C@H]1[C@@H]3CCC4=CC(=O)C=C[C@]4(C)[C@H]3[C@@H](O)C[C@@]12C | – | 0.261 µM (active) |
| COCc1c(C(C)C)nc(C(C)C)c(/C=C/[C@@H](O)C[C@@H](O)CC(=O)O)c1-c1ccc(F)cc1 | – | 2.93 µM (active) |
| CCCCC(CC)CN=C(N)NC(N)=NCCCCCCN=C(N)NC(N)=NCC(CC)CCCC (stereo not drawn) | – | 7.37 µM (active) |
| CC(=O)OCC(=O)[C@@]1(O)CC[C@H]2[C@@H]3CCC4=CC(=O)C=C[C@]4(C)[C@H]3[C@@H](O)C[C@@]21C | -3.97% (inactive) | – |
| C[C@]12C=CC(=O)C=C1[C@@H](F)C[C@@H]1[C@@H]2[C@@H](O)C[C@@]2(C)[C@H]1CC[C@]2(O)C(=O)CO | 6.77% (inactive) | – |
| O=C(CCCN1CCC(O)(c2ccc(Br)cc2)CC1)c1ccc(F)cc1 | – | 2.61 µM (active) |
| C=C1C[C@H]2[C@@H]3C=C(C)C4=CC(=O)CC[C@]4(C)[C@H]3CC[C@]2(C)[C@@]1(OC(C)=O)C(C)=O | – | 2.61 µM (active) |
| CN(C)C(=S)SC(=S)N(C)C | – | 2.93 µM (active) |
| CC(C)(C(=O)c1cccnc1)c1cccnc1 | – | 2.93 µM (active) |
| C[n+]1c2cc(N)ccc2cc2ccc(N)cc21 (tested in a mixture with another compound) | – | 6.57 µM (active) |
| CC(=O)O[C@]1(C(C)=O)CC[C@H]2[C@@H]3C[C@H](C)C4=CC(=O)CC[C@]4(C)[C@H]3CC[C@@]21C | – | 23.3 µM (active) |
| CCCCCCC[N+](CC)(CC)CCCCc1ccc(Cl)cc1 | – | 9.27 µM (active) |
| CCCC(=O)O[C@]1(C(=O)CO)CC[C@H]2[C@@H]3CCC4=CC(=O)CC[C@]4(C)[C@H]3[C@@H](O)C[C@@]21C | -7.4% (inactive) | – |
| CCC(C(=O)OCCN(CC)CC)c1ccccc1 (stereo not drawn) | – | 13.1 µM (active) |
| CC(=O)OCC(=O)[C@@]1(O)[C@H](C)C[C@H]2[C@@H]3CCC4=CC(=O)C=C[C@]4(C)[C@@]3(F)[C@@H](O)C[C@@]21C | – | 29.3 µM (active) |
| CC(=O)Oc1ccc2c(c1)CC[C@@H]1[C@@H]2CC[C@]2(C)[C@@H](O)CC[C@@H]12 | – | 6.57 µM (active) |
| COc1cc(C=C2CCC/C(=C\c3ccc(O)c(OC)c3)C2=O)ccc1O | – | 0.465 µM (active) |
| NC(CO)(CO)CO | – | 8.27 µM (active) |
| COc1cccc2c1C(=O)c1c(O)c3c(c(O)c1C2=O)C[C@@](O)(C(=O)CO)C[C@@H]3O[C@H]1C[C@H](N)[C@H](O)[C@H](C)O1 | – | 0.293 µM (active) |
| CN(C)/N=N/c1nc[nH]c1C(N)=O | – | 9.27 µM (active) |

Reference: PubChem BioAssay (NCATS)
